Our source for the inhibition values is PubChem BioAssay.

The structures appear in SMILES notation. Activity calls are given as the source filed them. The rule behind the calls is not given here.

The inhibition is the drop in the measured response relative to a control, in per cent.

Sequence of Pantothenate synthetase (Mycobacterium tuberculosis (strain ATCC 25618 / H37Rv)) (P9WIL5 whole entry, looked up): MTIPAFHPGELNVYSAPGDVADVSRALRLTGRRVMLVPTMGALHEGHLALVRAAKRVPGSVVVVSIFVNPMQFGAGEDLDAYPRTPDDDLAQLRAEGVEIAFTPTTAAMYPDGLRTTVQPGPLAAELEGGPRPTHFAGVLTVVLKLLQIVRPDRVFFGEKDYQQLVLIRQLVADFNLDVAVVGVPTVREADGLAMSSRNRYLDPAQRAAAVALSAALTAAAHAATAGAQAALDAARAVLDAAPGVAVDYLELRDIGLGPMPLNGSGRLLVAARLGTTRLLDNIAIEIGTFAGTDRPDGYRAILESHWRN

This test addresses Pantothenate synthetase (Mycobacterium tuberculosis (strain ATCC 25618 / H37Rv)) (UniProt P9WIL5). As to the kind of experiment: Coupled enzyme confirmation of inhibitors against recombinant Mtb PanC (AID 375).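 Note: 0% = full reaction with vehicle and 100% = no enzyme background.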 The following applies: coupled enzyme assay; at 10 µM, stronger effect = higher value.
For `Cc1ccc(C2C3CN(C(C)C)CC=C3C(C#N)=C(N)C2(C#N)C#N)cc1` (stereo not given), the inhibition was 0% (inactive).

As for `COc1ccc(CCNc2oc(COc3ccc(F)cc3)nc2C#N)cc1`, the inhibition is 0% (inactive).

Take `CC1CC(=O)c2cnc(NCC3CCCO3)nc2C1` (stereo not given): the inhibition was 3% (inactive).

On to `COc1ccccc1C(=O)NCC(=O)Nc1ccccc1`, for which the inhibition was 0% (inactive).

Consider `Cc1cc(C)nc(SCCS(=O)Cc2ccc(Cl)cc2)n1` (stereo not given), for which the inhibition was 0% (inactive).

`Cc1nnc(SCC(=O)N2c3ccccc3CC2C)s1` (stereo not given): the inhibition is 0% (inactive).

Take `O=S(=O)(c1ccccc1)c1nc(-c2cccs2)oc1NCC1CCCO1` (stereo not given): the inhibition was 3% (inactive).

`Cc1onc(-c2c(Cl)cccc2Cl)c1C(N)=O`: the inhibition was 0% (inactive).

Consider `O=C(CSc1nnc(-c2ccccc2F)o1)OCc1ccccc1`, for which the inhibition was 0% (inactive).

Take `Cc1nc2ccccc2c(=O)n1NC(=O)c1c(O)c2c(n(CC(C)C)c1=O)CCCC2`: the inhibition is 0% (inactive).

Consider `Cc1ccc(-c2c3c(=O)n(C)c(=O)n(C)c3cn2CCCN2CCOCC2)cc1`, for which the inhibition was 9% (inactive).

On to `Nc1nc(CSc2nc3ccccc3[nH]2)nc(N2CCOCC2)n1`, for which the inhibition is 4% (inactive).

In the case of `CCCc1ccc(Oc2cn[nH]c2-c2ccc(O)c(C)c2O)cc1`, the inhibition was 0% (inactive).

As to `COc1ccc(N2C(=O)CC(N3CCCC4CCCCC43)C2=O)cc1` (stereo not given), the inhibition was 0% (inactive).

Take `O=S(=O)(NCc1ccccn1)c1ccc2c(c1)OCCO2`: the inhibition was 0% (inactive).

On to `COc1ccc(OC)c(C(=O)c2coc3ccc(O)c(CN4CCOCC4)c23)c1`, for which the inhibition was 0% (inactive).

As for `Cc1cccc(NC(=O)CC(C)(C)C)c1`, the inhibition is 0% (inactive).

In the case of `Cn1cnnc1Sc1nc2c(c(=O)n(C)c(=O)n2C)n1Cc1ccccc1Cl`, the inhibition was 0% (inactive).

Take `CC(NC(=O)OCc1ccccc1)C(=O)N1CC(O)CC1C(=O)O` (stereo not given): the inhibition is 0% (inactive).

As for `CCOc1cc(C(=O)Nc2ccon2)cc(OCC)c1OCC`, the inhibition was 8% (inactive).

With `CC(=O)c1cccc(NC(=O)NCc2ccco2)c1`, the inhibition is 0% (inactive).

`CCOc1ccc(NC(=O)CN2CCN(CC(=O)c3ccc(OCC)cc3)CC2)cc1`: the inhibition is 4% (inactive).

Take `CCC(C)NC(=O)C1c2cc(OC)c(OC)cc2C(=O)N(C)C1c1ccc(OC)cc1` (stereo not given): the inhibition was 0% (inactive).

With `CC1CC(C)CN(Cc2nc3c(c(=O)n(C)c(=O)n3C)n2Cc2ccccc2Cl)C1` (stereo not given), the inhibition is 0% (inactive).

With `O=C(CN1CCC(n2nnc3cc(F)ccc32)CC1)Nc1ccc2c(c1)CCC2`, the inhibition is 0% (inactive).

`COC(=O)CN(c1ccc(OC)cc1)S(=O)(=O)c1ccc(OC)c(OC)c1`: the inhibition was 0% (inactive).

`CC(C)Oc1ccc2c(=O)c(-c3ccccc3)coc2c1`: the inhibition is 4% (inactive).

Consider `CCOC(=O)c1sc(NC(=O)c2noc3c2CCCC3)c(C(=O)OCC)c1C`, for which the inhibition is 0% (inactive).

`CC(NC(=O)Nc1nccs1)(C(F)(F)F)C(F)(F)F`: the inhibition was 5% (inactive).

Regarding `CC(C)(C)n1nnnc1C(c1ccccc1)N1CCc2ccccc2C1` (stereo not given), the inhibition is 0% (inactive).

Turning to `CC(C)CC(OC(=O)c1cccs1)C(=O)NCc1ccco1` (stereo not given), the inhibition is 0% (inactive).

`COc1ccc2cc3cc(C(=O)NCC4CCCO4)oc3nc2c1` (stereo not given): the inhibition is 3% (inactive).

`Cc1cc(C)n(C(=O)C23CC4CC(CC(C4)C2)C3)n1`: the inhibition was 0% (inactive).

As to `CCCNS(=O)(=O)c1ccc(OCC(=O)NCc2ccco2)cc1`, the inhibition is 2% (inactive).

`CC(=O)Nc1ccc(S(=O)(=O)N2CCSC2c2ccccc2)cc1` (stereo not given): the inhibition was 7% (inactive).

On to `Cc1cccc(-n2ncc3c(NCCCO)ncnc32)c1`, for which the inhibition is 2% (inactive).

In the case of `O=C(Nc1nnc(-c2ccc(Cl)cc2)o1)C1CCCCC1`, the inhibition is 0% (inactive).

Regarding `CN(C)CCOc1ccccc1Cc1ccccc1`, the inhibition is 0% (inactive).

As for `CCc1nnc(NC(=O)C2CC(=O)N(Cc3ccco3)C2)s1` (stereo not given), the inhibition was 0% (inactive).

With `Cc1csc(SCC(=O)NC(=O)NCc2ccccc2)n1`, the inhibition is 9% (inactive).
